Test results from the antibiotic and cytotoxicity screens of Wong et al. (2023).
Among all 39,000 compounds or so, about 1,500 (3.8%) were called active. Many of the other results were omitted from the sample, so actives are more common in it than they were.

Each molecule was assayed on HSkMC (human skeletal muscle cells) (assay: cytotoxicity call (relative viability < 0.9)). Settings: 10 µM.

SMILES	cytotoxicity call
CC(C)NC(=O)Nc1cccc2c1O[C@@H](CN(C)S(=O)(=O)c1ccccc1)[C@H](C)CN([C@H](C)CO)C2=O	inactive
C[C@@H]1CN([C@H](C)CO)C(=O)c2cc(NC(=O)c3ccncc3)ccc2O[C@@H](C)CCCCO[C@@H]1CN(C)C(=O)Nc1cccc2ccccc12	inactive
C[C@H]1CN([C@@H](C)CO)C(=O)c2cc(NC(=O)Nc3ccc(C(F)(F)F)cc3)ccc2O[C@H]1CN(C)Cc1ccccc1	active
Cc1cc(CN)cc(C)c1NC(=O)c1ccc(-c2cc(Cl)ccc2Cl)o1	active
Cc1noc(C)c1NC(=O)N(C)C[C@@H]1Oc2ccc(NC(=O)NC(C)C)cc2CC(=O)N([C@H](C)CO)C[C@H]1C	inactive
COc1ccc(S(=O)(=O)Nc2ccc3c(c2)C(=O)N([C@H](C)CO)C[C@@H](C)[C@@H](CN(C)Cc2ccc(Oc4ccccc4)cc2)O3)cc1	inactive
COc1ccc(S(=O)(=O)Nc2cccc3c2O[C@@H](CN(C)S(=O)(=O)c2ccccc2)[C@H](C)CN([C@@H](C)CO)C3=O)cc1	inactive
C[C@@H]1CN([C@@H](C)CO)C(=O)c2cccc(NS(=O)(=O)c3cn(C)cn3)c2O[C@H]1CN(C)S(=O)(=O)c1cccs1	inactive
C[C@@H]1CCCCO[C@@H](CN(C)C(=O)c2ccccc2)[C@@H](C)CN([C@H](C)CO)C(=O)c2cc(NC(=O)Nc3ccc(F)cc3)ccc2O1	inactive
Cc1ccc(S(=O)(=O)N(C)C[C@@H]2OCCCC[C@H](C)Oc3ccc(NS(=O)(=O)c4ccc(Cl)cc4)cc3C(=O)N([C@@H](C)CO)C[C@H]2C)cc1	inactive
C[C@H](CO)N1C[C@H](C)[C@H](CN(C)S(C)(=O)=O)OCCCC[C@H](C)Oc2ccc(NS(=O)(=O)c3ccc(F)cc3)cc2C1=O	inactive
C[C@H]1CN([C@@H](C)CO)C(=O)Cc2cc(NS(=O)(=O)c3ccc(F)cc3)ccc2O[C@@H]1CN(C)Cc1ccc(Cl)c(Cl)c1	inactive
COc1ccccc1C#Cc1cnc2c(c1)C(=O)N([C@H](C)CO)C[C@@H](C)[C@H](CN(C)C(=O)c1ccc3c(c1)OCO3)O2	inactive
COc1ccc(CN(C)C[C@@H]2Oc3ccc(NC(=O)Nc4ccc(C(F)(F)F)cc4)cc3CC(=O)N([C@@H](C)CO)C[C@@H]2C)cc1	inactive
C[C@H](CO)N1C[C@H](C)[C@H](CN(C)Cc2ccc(Oc3ccccc3)cc2)Oc2ccc(NC(=O)Nc3cccc4ccccc34)cc2C1=O	active
CC[C@@H](C)CCCCC(=O)N[C@@H](CCN)C(=O)N[C@H](C(=O)N[C@@H](CCN)C(=O)N[C@H]1CCNC(=O)[C@H]([C@@H](C)O)NC(=O)[C@H](CCN)NC(=O)[C@H](CCN)NC(=O)[C@H](CC(C)C)NC(=O)[C@@H](Cc2ccccc2)NC(=O)[C@@H](CCN)NC1=O)[C@@H](C)O	inactive
Cc1noc(C)c1NC(=O)N(C)C[C@H]1Oc2c(NS(=O)(=O)c3cn(C)cn3)cccc2C(=O)N([C@@H](C)CO)C[C@H]1C	inactive
C[C@H]1CCCCO[C@H](CN(C)S(=O)(=O)c2cccs2)[C@@H](C)CN([C@@H](C)CO)C(=O)c2cc(NC(=O)Nc3cccc4ccccc34)ccc2O1	inactive
C[C@H]1CN([C@@H](C)CO)C(=O)c2cc(NC(=O)Nc3ccc(C(F)(F)F)cc3)ccc2O[C@@H]1CN(C)Cc1ccc(Oc2ccccc2)cc1	inactive
COc1ccc2c(c1)n(CCN)c(=O)n2C(=O)[C@@H]1C[C@H](C)CC[C@H]1C(C)C	active
COc1ccc([Si](C)(C)[C@@H]2[C@@H](CCO)O[C@]3(C(=O)N(Cc4ccc(N5C(=O)c6ccccc6Oc6ccccc65)cc4)c4ccccc43)[C@H]2C)cc1	inactive
C[C@H](CO)N1C[C@H](C)[C@@H](CN(C)Cc2ccncc2)Oc2ccc(NS(=O)(=O)c3ccc(F)cc3)cc2C1=O	inactive
CC[C@H](C)[C@H]1O[C@]2(CC[C@@H]1C)C[C@@H]1C[C@@H](C/C=C(\C)[C@@H](O[C@H]3C[C@H](OC)[C@@H](O[C@H]4C[C@H](OC)[C@@H](O)[C@H](C)O4)[C@H](C)O3)[C@@H](C)/C=C/C=C3\CO[C@@H]4[C@H](O)C(C)=C[C@@H](C(=O)O1)[C@]34O)O2	active
O=C(C[C@@H]1C=C[C@@H](NC(=O)CN2CCOCC2)[C@@H](CO)O1)NCc1cccc(F)c1	inactive
COc1ccc(CN(C)C[C@@H]2Oc3ccc(NC(=O)Nc4ccc(C(F)(F)F)cc4)cc3C(=O)N([C@@H](C)CO)C[C@@H]2C)cc1	active

SMILES	cytotoxicity call
C[C@@H]1CN([C@@H](C)CO)C(=O)c2cc(NC(=O)C3CCCCC3)ccc2O[C@@H](C)CCCCO[C@@H]1CN(C)C(=O)c1ccncc1	inactive
O=C(NCC(F)(F)F)[C@@H]1[C@@H](CO)[C@@H]2Cn3c(cccc3=O)[C@H]1N2C(=O)C1CCC1	inactive
C[C@@H]1CCCCO[C@@H](CN(C)CC2CCCCC2)[C@@H](C)CN([C@H](C)CO)C(=O)c2cc(NC(=O)Nc3cccc4ccccc34)ccc2O1	active
O=c1[nH]cc(F)c(=O)[nH]1	inactive
C[C@@H]1CN([C@H](C)CO)C(=O)c2cc(NC(=O)Nc3ccc(C(F)(F)F)cc3)ccc2O[C@@H](C)CCCCO[C@@H]1CN(C)C(=O)Nc1cccc2ccccc12	inactive
NC(=S)c1cnccn1	inactive
C[C@H](CO)N1C[C@H](C)[C@H](CN(C)Cc2ccccc2)OCCCC[C@H](C)Oc2ccc(NC(=O)Nc3cccc4ccccc34)cc2C1=O	inactive
Cc1ccc(S(=O)(=O)Nc2cccc3c2O[C@@H](CN(C)C(=O)Nc2cccc4ccccc24)[C@H](C)CN([C@@H](C)CO)C3=O)cc1	inactive
CCC(=O)Nc1ccc2c(c1)OC[C@@H](C)N(C(=O)CN1CCOCC1)C[C@H](C)[C@@H](OC)CN(C)C2=O	inactive
C[C@@H]1CN([C@H](C)CO)C(=O)Cc2cc(NC(=O)Nc3ccc4c(c3)OCO4)ccc2O[C@@H]1CN(C)Cc1ccc(-c2ccccc2)cc1	active
COc1ccc(S(=O)(=O)Nc2ccc3c(c2)C(=O)N([C@H](C)CO)C[C@H](C)[C@H](CN(C)S(C)(=O)=O)OCCCC[C@H](C)O3)cc1	inactive
C[C@H](CO)N1C[C@H](C)[C@@H](CN(C)Cc2ccc(C(=O)Nc3ccccc3N)cc2)Oc2ccc(NC(=O)Nc3ccc(F)cc3)cc2CC1=O	inactive
C[C@@H]1CCCCO[C@@H](CN(C)Cc2ccc(C(F)(F)F)cc2)[C@@H](C)CN([C@@H](C)CO)C(=O)c2cc(NC(=O)NC3CCCCC3)ccc2O1	active
COc1ccc(COCC23Oc4ccccc4[C@H]([C@H]2CO)n2c(c4ccccc4c(-c4ccccc4)c2=O)N3C)cc1	inactive
C[C@H]1CN([C@@H](C)CO)S(=O)(=O)c2ccc(C#Cc3ccc(F)cc3)cc2O[C@@H]1CN(C)C(=O)c1ccccn1	inactive
COC1=C2C[C@H](C)C[C@H](OC)[C@@H](O)[C@H](C)/C=C(\C)[C@H](OC(N)=O)[C@H](OC)/C=C/C=C(\C)C(=O)NC(=CC1=O)C2=O	inactive
NCc1ccc(S(N)(=O)=O)cc1	inactive
COc1cccc(CNC(=O)c2cc3c(c(-c4cccc(-c5cccc(C#N)c5)c4)n2)[C@H](CCO)N([S@@](=O)C(C)(C)C)C3)c1	inactive
Cc1ccc(OCc2ccc(Cl)cc2)c(C(C)(C)C)c1	inactive
Cn1cncc1CN1CCO[C@]2(COCCN(S(C)(=O)=O)C2)C1	inactive
Cc1noc(C)c1S(=O)(=O)Nc1ccc2c(c1)C(=O)N([C@H](C)CO)C[C@H](C)[C@H](CN(C)S(C)(=O)=O)OCCCC[C@H](C)O2	inactive
CC[C@H](C)[C@@H]([C@@H](CC(=O)N1CCC[C@H]1[C@H](OC)[C@@H](C)C(=O)N[C@@H](Cc1ccccc1)c1nccs1)OC)N(C)C(=O)[C@@H](NC(=O)[C@H](C(C)C)N(C)C)C(C)C	active
CCNC(=O)C[C@H]1CC[C@H](NC(=O)C2CCOCC2)[C@@H](CO)O1	inactive
COc1ccc2c3c(n(c2c1)C)[C@@H](CO)N(C[C@]13CN(C1)S(=O)(=O)c1cn(cn1)C)C(=O)Nc1ccc(cc1)F	inactive
CC(C)NC(=O)N(C)C[C@@H]1OCCCC[C@@H](C)Oc2ccc(NC(=O)Nc3ccc(C(F)(F)F)cc3)cc2C(=O)N([C@@H](C)CO)C[C@H]1C	inactive
